# Source: PubChem BioAssay (National Center for Advancing Translational Sciences (NCATS))
# Shiga toxin inh = inhibitors of Shiga toxin in Vero cells | Vero cells, Shiga toxin protein synthesis inhibition reporter | 9.2% of 290,000 active | AID 2315 | inhibition, % at 38.7 µM; in the data active means inhibition mostly above about 28%, no sharp cut-off; inactive means mostly below about 43%
# CHX counter = counter-screen for Shiga toxin inhibitors: cycloheximide protein synthesis inhibition | 12% of 300,000 active | cell reporter, cycloheximide protein synthesis inhibition counterscreen | max response, % | AID 2314; in the data active means max response mostly above about 13%, no sharp cut-off; inactive means mostly below about 14%; further: read at 38.3 µM for the half of the compounds with a filed dose
# AmpC inh detg = AmpC beta-lactamase inhibition with detergent present; Potency, µM (titrated, usually from 114 µM), most hits filed as inhibitors; P00811; AmpC hydrolysis of nitrocefin, absorbance 480 nm, 0.01% Triton; 0.041% of 370,000 active; AID 485294; further: nearly all actives have a fitted effect of over 25% in size
# Target sequence (P00811 whole entry, looked up): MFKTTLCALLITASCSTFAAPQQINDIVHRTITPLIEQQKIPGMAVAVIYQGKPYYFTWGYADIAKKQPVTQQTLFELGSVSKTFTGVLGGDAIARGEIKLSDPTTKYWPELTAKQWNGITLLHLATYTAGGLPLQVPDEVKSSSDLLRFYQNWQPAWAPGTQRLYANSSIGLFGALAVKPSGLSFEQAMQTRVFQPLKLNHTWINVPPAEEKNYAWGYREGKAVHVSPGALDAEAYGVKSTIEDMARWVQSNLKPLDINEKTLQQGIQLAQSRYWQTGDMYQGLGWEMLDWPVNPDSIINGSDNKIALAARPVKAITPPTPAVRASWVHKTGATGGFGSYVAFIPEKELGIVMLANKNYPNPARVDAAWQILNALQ
#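 AmpC (5.3 nM in the dispensed reagent) in 20 mM phosphate pH 7.0 with 0.01% (detergent screen) or 0.0001% Triton X-100 was preincubated with compounds for 15 min at room temperature. Nitrocefin was then added from an 800 uM solution, and hydrolysis was followed at 480 nm.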
# AMA1-RON2 inh = disrupts binding of P. falciparum AMA1 to RON2 | AID 720542 | Potency, µM (highest dose often 58.2 µM), most hits filed as inhibitors | 0.2% of 360,000 active | AlphaScreen AMA1-biotinylated RON2 peptide binding; further: nearly all actives have a fitted effect of over 45% in size
#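 AMA1 (3D7) with his tag at 25 nM final met compounds first, then biotinylated RON2 peptide at 25 nM; detection used donor plus acceptor beads, 10 µg/mL apiece, read by AlphaScreen after 30 min at room temperature.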
# SARS PLP yeast = blocks SARS-CoV papain-like protease in a yeast assay; Potency, µM (titrated, usually from 32.9 µM), usual class: activators; AID 485353; 0.19% of 330,000 active; S. cerevisiae expressing SARS-CoV PLpro, growth rescue; calls by dose curve; further: nearly all actives have a fitted effect of over 55% in size
# AmpC inh no detg = inhibitors of E. coli AmpC beta-lactamase without detergent; AmpC nitrocefin hydrolysis, absorbance 480 nm, 0.0001% Triton; AID 485341; P00811; 0.52% of 330,000 active; Potency, µM (highest dose often 57.1 µM), hits mostly inhibitors; further: nearly all actives have a fitted effect of over 20% in size
#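 20 mM phosphate pH 7.0 + 0.01% (detergent screen) or 0.0001% Triton X-100; 5.3 nM AmpC reagent; cpd preinc 15 min RT; nitrocefin (800 uM stock) to start; A480 q20 s × 4 min; Activity was normalised to no-enzyme and no-compound control wells.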
# Hits are given with their value; . = inactive; ? = inconclusive; / = no result given; + = active, no number; [ ] = dose if it differs, or a comment. This is one part of a sample in which hits are shown more often than they occur. Unless noted, the call rests on the fitted dose curve; in most records, active means well fitted curve in the direction sought with a large enough effect; inconclusive means small, poorly fitted or top-dose-only effect, or another doubt; inactive means no such curve, though single readings can be large; an effect the other way counts as inactive or inconclusive.
SMILES,Shiga toxin inh,CHX counter,AmpC inh detg,AMA1-RON2 inh,SARS PLP yeast,AmpC inh no detg
O=C(/C=C/c1ccco1)N1CCc2ccccc21,58.8,28.9,.,?,.,.
Cc1ncoc1C(=O)N1CCCC(C(=O)c2cccc(OC(C)C)c2)C1 (centres undefined),.,.,.,.,.,.
COc1ccc(C(=O)NNC(=O)c2ccncc2)cc1,.,.,?,.,.,.
Cn1c(SCC(=O)NC2CCCC2)nc2c(c1=O)SCC2,.,.,.,.,.,.
O=C(Nc1ccc(-c2nc3ccccc3o2)cc1)c1cc(-n2cnnc2)ccc1Cl,56,23,.,.,.,.
CCS(=O)c1ccccc1C(=O)O (centres undefined),.,.,.,.,.,.
COc1ccc(NC(=O)C2CCN(Cc3cnn(-c4ccccc4)c3-n3cccc3)CC2)cc1OC,49,34,.,.,/,/
COC(=O)c1nn(-c2ccc(-c3ccccc3)cc2)cc1O,.,29,.,.,.,.
Cc1ccc2cc3cc(C(=O)N4CC(C)CC(C)C4)oc3nc2c1 (centres undefined),41,27,.,.,.,.
COC(=O)c1sccc1S(=O)(=O)Nc1ccc(Cl)cc1,.,.,.,.,.,.
CCCCN=C1CC(C)(C)CC(=O)/C1=C(/O)CCCN1C(=O)c2ccccc2C1=O,.,.,.,.,.,.
COc1cc(C(=O)NCc2cccc3ccccc23)cc(Cl)c1OC,.,.,.,.,.,.
CCOc1ccc(N(CC(=O)Nc2cccc(OC)c2)S(=O)(=O)c2c(C)noc2C)cc1,.,.,?,.,.,18µM
CCOC(=O)Nc1ccc2nc(Sc3ccc(Cl)cc3)sc2c1,.,.,.,.,.,.
COc1ccc(NC(=O)/C=C/C(=O)O)cc1Cl,.,.,.,.,.,?
Cc1ccc(C)c(NC(=O)CN(C)C(=O)c2ccc(Cl)nc2)c1,.,.,.,.,.,.
C=CCNc1nc(-c2ccc(O)c(C(N)=O)c2)cs1,.,22.0,?,.,.,.
CC(C)(C)c1ccc(COc2ccsc2C(=O)O)cc1,35,21,.,.,.,.
COc1ccc(-c2nc3ccc([N+](=O)[O-])cc3[nH]2)cc1,57,60,.,.,.,.
C=CCn1c(C)cc(C(=O)COc2nncc3ccccc23)c1C,159.0,68.9,.,.,.,.
Cc1ccc(C(=O)NCC(=O)NC2CCCC2)cc1,.,.,.,.,.,.
Cc1ccc(N(CC(=O)N/N=C/c2ccc(OCC(N)=O)cc2)S(C)(=O)=O)cc1Cl,.,.,.,.,.,.
COC(=O)C1=CNC=C(C(=O)OC)C1c1ccc(Cl)cc1,.,.,.,.,.,.
CCc1ccc(NC(=O)C2C3/C=C\CCCCC32)cc1 (centres undefined),+,37,.,.,.,.
N#C/C(=C\c1ccc(Cl)cc1)c1nc2ccccc2o1,.,.,.,.,.,.
SMILES,Shiga toxin inh,CHX counter,AmpC inh detg,AMA1-RON2 inh,SARS PLP yeast,AmpC inh no detg
c1ccc(Nc2ccccn2)cc1,.,17,.,.,.,.
O=C(Nc1ccc(F)cc1)c1ccc(Cn2cnnn2)cc1,.,16,.,.,.,.
CCC(C)[C@H](NC(=O)NCc1ccccc1Cl)C(=O)O (some centres undefined),.,.,?,.,.,.
CCc1ccc(NC(=O)COc2ccc(F)cc2C(=O)c2cnn(-c3ccccc3)c2)cc1,+,27.3,.,.,.,.
Cc1cccc(OCCCC(=O)NCCc2ccccc2)c1,.,.,.,.,.,.
CCCCC(CC)CNC(=O)Cn1c(=O)[nH]c2ccsc2c1=O (centres undefined),.,.,.,.,.,.
Cc1ccc(C(=O)Nc2ccc(C(=O)N/N=C/c3ccccn3)cc2)cc1,31,25,.,.,.,.
O=C(NCc1ccco1)c1ccc(Br)s1,.,.,.,.,.,.
Cc1ccc(CCNC(=O)Cn2ncc3c([nH]c4ccccc43)c2=O)cc1,.,.,.,.,.,.
COc1ccc(NC(=O)CN2CCN(c3ccccc3)CC2)cc1,.,.,.,.,.,.[2.29 µM]
Cc1ccsc1/C=N/Nc1nc(Cl)c(Cl)cc1Cl,.,41,.,.,.,.
Oc1c(Cl)cc(Cl)cc1/C=N/NC(=S)NC1CC2C=CC1C2 (centres undefined),.,.,.,.,.,8.9µM
CCc1ccc(NC(=O)c2sc3nc4n(c(=O)c3c2C)CCC4)cc1,36,29,.,.,.,.
